# Unmarked numbers belong to inactive results. The rule behind the calls is not given here.
# Molecular target: Pantothenate synthetase (Mycobacterium tuberculosis (strain ATCC 25618 / H37Rv)) (UniProt P9WIL5)
# Assay: Coupled enzyme confirmation of inhibitors against recombinant Mtb PanC (AID 375);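 note: 0% = full reaction with vehicle and 100% = no enzyme background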
# Details: coupled enzyme assay; at 10 µM, stronger effect = higher value
# Chain of Pantothenate synthetase (Mycobacterium tuberculosis (strain ATCC 25618 / H37Rv)) (P9WIL5 whole entry, looked up): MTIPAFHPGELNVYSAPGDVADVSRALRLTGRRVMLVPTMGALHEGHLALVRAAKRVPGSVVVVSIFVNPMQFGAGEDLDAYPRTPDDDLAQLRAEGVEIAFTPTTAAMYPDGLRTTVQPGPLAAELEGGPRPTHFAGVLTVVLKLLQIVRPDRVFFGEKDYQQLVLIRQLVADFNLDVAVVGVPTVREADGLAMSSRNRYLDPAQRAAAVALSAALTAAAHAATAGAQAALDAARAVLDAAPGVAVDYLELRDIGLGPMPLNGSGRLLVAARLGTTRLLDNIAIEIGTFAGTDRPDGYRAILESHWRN
row,Structure (SMILES),inhibition [%]
1,Cc1cc(C)nc(SCc2csc(N)n2)n1,1
2,O=C(CSc1nc2[nH]ncc2c(=O)n1-c1ccccc1Br)NCc1ccco1,1
3,COc1ccc(N2CCN(CCNS(=O)(=O)c3cccc4nsnc34)CC2)cc1,2
4,COc1ccc2c(c1)[nH]c1c(=O)n(CCN(C)C)cnc12,0
5,Cc1ccc(CN2C(=O)CCC2C(=O)NC2CCCC2)cc1 (configuration not stated),0
6,CN1CCN(CCCNC(=O)C2CC(=O)N(C3CCCCC3)C2)CC1 (configuration not stated),4
7,CCN(CCNC(=O)C1CCN(S(=O)(=O)c2cccc3cccnc23)CC1)c1ccccc1,1
8,CC(=O)NC(CCS(C)(=O)=O)C(=O)Nc1cccc(C)c1 (configuration not stated),3
9,COc1ccc(-c2nc(C#N)c(N3CCN(c4ccccc4)CC3)o2)cc1,0
10,COC(=O)Nc1nnc(CCc2ccccc2)s1,2
11,COc1ccc(CC(NC(C)=O)C(=O)N2CCN(C(=O)N(C(C)C)C(C)C)CC2)cc1 (configuration not stated),0
12,CCOC(=O)Cn1nnnc1C(C(C)C)N(Cc1cc2c(C)cc(C)cc2[nH]c1=O)C1CCCC1 (configuration not stated),0
13,N#Cc1ccc(COC(=O)Cn2nnc(-c3ccccc3)n2)cc1,0
14,CCC(=O)Nc1ccc(NC(=O)c2ccccn2)cn1,0
15,O=C(c1cccs1)N1CCc2ccccc21,0
16,Cc1noc(C)c1CSc1nnc(-c2ccncc2)n1-c1cccc(Cl)c1C,0
17,CCOC(=O)Cc1csc(NC(=O)CSc2nnc(C3CC3)n2C)n1,3

# From PubChem BioAssay
